KB-V1 MDR tox: qHTS assay for MDR1-selective chemotherapeutics: Primary screen using the drug-selected MDR subline cells KB-V1 | KB-V1 MDR cells viability, CellTiter-Glo, 72 h | Potency, µM (top dose mostly 46.1 µM), usual class: cytotoxic | 3.4% of 400,000 active; note: nearly all actives have a fitted effect of over 60% in size
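Drug-selected KB-V1 cells, grown in DMEM lacking phenol red with 10% FBS, receive compound titrations; after three days at 37 degrees C, surviving cell ATP is quantified by CellTiter-Glo luminescence and responses normalized and curve-fitted.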
KB-3-1 tox: qHTS assay for MDR1-selective chemotherapeutics: Primary screen using the parental adenocarcinoma cell KB-3-1; KB-3-1 viability, CellTiter-Glo ATP luminescence, 72 h; Potency, µM (highest dose often 46.1 µM), most hits filed as cytotoxic; 1.4% of 400,000 active; note: nearly all actives have a fitted effect of over 60% in size
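KB-3-1 cells, DMEM (no phenol red) + 10% FBS; compound by pin transfer, 72 h, 37 °C. Readout: CellTiter-Glo luminescence after 10 min. Data normalized, curve-fitted.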
TDP1 cell CPT: qHTS for Inhibitors of human tyrosyl-DNA phosphodiesterase 1 (TDP1): qHTS in cells in presence of CPT. chicken DT40 Tdp1-/-;hTDP1 cells + 20 nM CPT, ATP luminescence, 48 h. Potency, µM (titrated, usually from 46.2 µM), for the others: at the highest dose activity change, negative = growth inhibition, actives largely listed as inhibitors. 12% of 420,000 active; note: nearly all actives have a fitted effect of over 55% in size
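Chicken DT40 Tdp1-/- cells stably complemented with human TDP1 were seeded at 400 cells/well in medium containing 20 nM camptothecin, exposed to pin-transferred compounds, and grown at 37 °C for at least 48 hr. Viability was read as ATP luminescence.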
HT1080 IDH1KD tx: qHTS for induction of synthetic lethality in tumor cells producing 2HG: qHTS for the HT-1080-IDH1KD cell line | HT-1080 IDH1 knockdown viability, ATP luminescence, 48 h | Potency, µM (series often up to 46.1 µM), inactives show at the highest dose activity, negative = toxicity, hits mostly cytotoxic | 2% of 360,000 active | AID 686971, 2013;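 note: 0% = DMSO wells and -100% = cell-free medium wells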
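Luminescent ATP read-out (CellTiter-Glo, 10 min at room temperature) after 48 h compound exposure at 37 °C gave viability of IDH1-knockdown HT-1080 cells. Activity was normalised to DMSO and cell-free wells, then fitted as concentration-response curves.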
DT40 TDP1 no CPT: qHTS for Inhibitors of human tyrosyl-DNA phosphodiesterase 1 (TDP1): qHTS in cells in absence of CPT | DT40 Tdp1-/- hTDP1 cells, no CPT, ATP luminescence, 48 h | Potency, µM (doses to about 46.2 µM), inactives show at the top dose activity change, negative = growth inhibition, hits mostly inhibitors | 15% of 420,000 active | AID 686978, 2013; note: nearly all actives have a fitted effect of over 55% in size
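Growth kinetics read by CellTiter-Glo luminescence after ≥48 hr at 37 °C. Cells: DT40 Tdp1-/- stably carrying human TDP1, 400 per well, compound exposure in the absence of CPT (DMSO vehicle).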
HT1080-NT tox: qHTS for induction of synthetic lethality in tumor cells producing 2HG: qHTS for the HT-1080-NT fibrosarcoma cell line. HT-1080-NT fibrosarcoma viability, CellTiter-Glo ATP luminescence, 48 h. Potency, µM (doses to about 46.1 µM), for inactives: at the highest dose activity, negative = less viability, most hits filed as cytotoxic. 1.6% of 360,000 active;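 note: NT is the 2HG producing partner of a matched IDH1 knockdown line; 0% = DMSO-treated cells and -100% = media-only wells without cells; nearly all actives have a fitted effect of over 55% in size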
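HT-1080-NT fibrosarcoma cells (2HG-overproducing), 750 cells/well in RPMI with 5% FBS, dosed after 2 h and incubated 48 h at 37C. CellTiter-Glo luminescence normalized to DMSO and no-cell wells; concentration-response curves fitted and classed.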
Numbers without * were called inactive; i = inactive; ? = inconclusive; . = not tested or not shown; [ ] = another dose, or the depositor's remark. Only some compounds are listed: those with a hit (about 19% of all), similar ones and a draw of the others. Calls come from the whole dose curve; as a rule, active = well fitted curve in the direction sought with a large enough effect; inconclusive = small, poorly fitted or top-dose-only effect, or another doubt; inactive = no such curve, though single readings can be large; an effect the other way counts as inactive or inconclusive. Unless noted, % is set by controls: 0 for no effect and ±100 for the full control effect; potency is the fitted concentration of half-maximal effect.

SMILES | KB-V1 MDR tox | KB-3-1 tox | TDP1 cell CPT | HT1080 IDH1KD tx | DT40 TDP1 no CPT | HT1080-NT tox
CCN(CC)CCN(Cc1cc2ccc(C)c(C)c2[nH]c1=O)C(=S)NCc1ccco1 | i | ? | ? | -20.9% | ? | -18.5%
C[C@@H]1COC(=O)[C@H](Cc2ccc(F)cc2)CC/C=C/C[C@@H](CC(=O)N[C@@H](CO)Cc2ccccc2)C(=O)N1 | i | i | ? | -3.8% | 25.9µM* | -4.5%
CC(C)Oc1ccc(CNC(=O)C2CCN(C(=O)N3CCOc4ccc(Cl)cc43)CC2)cc1 | ? | ? | 6.51µM* | . | 6.51µM* | .
Cc1cccc(N2CCN(S(=O)(=O)c3cn(C)c(C)n3)CC2)c1C | ? | i | -20.7% | . | -24.1% | .
CC[C@@]1(C(=O)OC)N[C@H](CN(C)C(=O)COC)[C@@H]2C(=O)N(C)C(=O)[C@@H]21 | i | i | 0.0% | 4.3% | -9.7% | 6.5%
O=C(c1ccc(Cn2cc(Br)cn2)cc1)N1N=C(C(F)F)CC1(O)C(F)F (configuration not stated) | i | i | -20.2% | -1.1% | ? | -11.2%
CCOc1ccccc1NC(=O)Cn1c(=O)nc(-c2ccccc2F)c2cc(Cl)ccc21 | . | . | ? | . | 20.6µM* | .
CCCC[C@@H]1CNCCN1CCc1cc(C(F)(F)F)cc(C(F)(F)F)c1 | ? | ? | ? | -9.3% | 20.6µM* | 0.0%
CCN(CC)S(=O)(=O)c1ccc(OC)c(NC(=O)CSc2cc(Cl)ccc2Cl)c1 | 13µM* | i | ? | 3.0% | ? | -8.5%
CN1CC(=O)N(CC(=O)Nc2cccc(S(=O)(=O)N3CCOCC3)c2)C1=O | i | i | 16.7% | 6.3% | -25.0% | 5.7%
COc1ccc(N2CC(O)=C(c3nc(-c4ccc(F)cc4)cs3)C2=N)cc1OC | i | i | ? | -14.4% | 18.4µM* | -2.1%
COc1cc(C(CCN2CCCC2)c2c(OC)cc(OC)c3c(C)cc(=O)oc23)cc(OC)c1OC (configuration not stated) | i | i | 13µM* | 0.4% | 23.1µM* | -7.2%
CSc1nc2sc3c(c2c2nncn12)CCC3 | i | i | -1.2% | 0.5% | -18.5% | -0.4%
Cc1ccccc1CC(=O)Nc1ccc2c(c1)CCC2 | ? | i | 3.2% | -22.5% | -12.8% | -12.0%
O=C(c1cc2nc(-c3ccccc3)cc(C(F)(F)F)n2n1)N1CCCC1 | i | i | -17.6% | 1.9% | 2.6% | -0.7%
CN1/C(=C\C(=O)COC(=O)CNC(=O)c2ccccc2F)C(C)(C)c2ccccc21 | i | i | 13.2% | 11.5% | -14.7% | -0.2%
Cc1nc(-c2ccc([N+](=O)[O-])cc2)nc2[nH]ccc(=O)c12 | i | i | -5.1% | 29.7% | 7.5% | ?
COc1cccc(-n2nnnc2SCC(=O)Nc2ccccc2OC)c1 | i | i | -17.6% | 0.9% | -14.1% | 7.0%
COc1ccc(CCNC(=O)C2c3ccccc3C(=O)N2CCC(C)C)cc1OC (configuration not stated) | i | i | -20.7% | 11.6% | 3.2% | -1.9%
O=C(NCc1cccnc1)c1ccc2c(c1)OCO2 | i | i | -6.5% | 1.8% | 3.1% | -2.1%
COc1ccc(-c2cc(NC=O)c3ncc(-c4ccc(OC)c(OC)c4)n3c2)cc1 | 3.66µM* | 1.64µM* | 0.731µM* | 0.581µM* | 1.03µM* | 1.03µM*
CN(CC(=O)N/N=C/c1ccc(F)cc1)S(=O)(=O)c1ccccc1 | i | i | -3.8% | 3.5% | -10.6% | 5.8%
C=CCNc1nc(Cl)nc(Nc2ccc([N+](=O)[O-])cc2)n1 | i | i | 0.4% | 14.0% | 14.3% | -0.8%
COc1ccc(N(C(=O)c2ccc3c(c2)OCO3)C2C=CS(=O)(=O)C2)c(OC)c1 (configuration not stated) | ? | i | 4.2% | 15.9% | -0.6% | 6.0%
O=c1ccc2cc(S(=O)(=O)Nc3ccc(Br)cc3)ccc2o1 | i | i | -2.3% | -21.6% | -26.2% | -19.8%
SMILES | KB-V1 MDR tox | KB-3-1 tox | TDP1 cell CPT | HT1080 IDH1KD tx | DT40 TDP1 no CPT | HT1080-NT tox
Cc1cccc(N2CCCn3c2nc2c3c(=O)n(CCN3CCOCC3)c(=O)n2C)c1 | ? | i | 20.6µM* | -0.8% | ? | 7.7%
COc1ccccc1CNC(=O)Cn1c(=O)nc(-c2ccccc2F)c2cc(Cl)ccc21 | . | . | ? | . | 6.51µM* | .
COc1ccc(CC(=O)NCc2ccc3c(c2)cc(C)n3C)cc1 | i | i | -1.4% | -2.0% | 8.1% | -3.2%
COc1ccc(-c2nc3ccccc3n2Cc2ccc(Cl)cc2)cc1 | i | i | 20.6µM* | . | 20.6µM* | .
CC(C)C(NC(=O)c1c(F)cccc1F)C(=O)N1CCN(S(=O)(=O)c2ccc(F)cc2)CC1 (configuration not stated) | i | i | -10.5% | -1.1% | -14.1% | 1.7%
COc1ccc(C)cc1NC(=O)CN(c1cc(C(F)(F)F)ccc1Cl)S(C)(=O)=O | i | i | ? | . | 16.4µM* | .
CC1CCN(C(=O)CSc2c(C(C)C)cnc3c2c(=O)n(C)c(=O)n3C)CC1 | . | . | 25.9µM* | . | 16.4µM* | .
COc1cc(-c2noc(C3CCCN(C(=O)c4c(F)cccc4F)C3)n2)cc(OC)c1OC (configuration not stated) | i | i | ? | 1.1% | 20.6µM* | 1.5%
COc1ccc(NC(=O)/C(C#N)=C/c2cc(C)n(-c3ccc(N4CCOCC4)c([N+](=O)[O-])c3)c2C)cc1 | i | i | 3.66µM* | 2.7% | 2.31µM* | -3.2%
O=C(O)c1ccc(Cl)c(S(=O)(=O)Nc2ccccc2Cc2ccccc2)c1 | ? | i | -2.9% | 9.2% | 4.2% | -0.8%
Cc1cccc(Oc2coc3cc(OCC(=O)NC4CCCCC4)ccc3c2=O)c1 | . | . | 20.6µM* | . | 23.1µM* | .
Oc1ccc(N=C/C=C/c2cccc(Br)c2)cc1-c1nc2ccccc2s1 | i | ? | 11.6µM* | ? | 20.6µM* | -22.6%
O=C(CNc1cccc(C(F)(F)F)c1)Nc1cccc(S(=O)(=O)N2CCCC2)c1 | ? | ? | 13µM* | -14.9% | -71.2% | -7.7%
CCC(=O)Nc1ccc(C)cc1-c1nc2ccccc2n(C(C)C(=O)Nc2ccccc2CC)c1=O (configuration not stated) | i | i | 18.4µM* | . | 20.6µM* | .
COc1ccccc1CNC(=O)c1ccc2c(c1)N(Cc1c(F)cccc1Cl)C(=O)CS2 | i | i | ? | . | ? | .

Screens (PubChem BioAssay)
